Pf growth 48h – P. falciparum growth inhibition at 48 hours (one generation); 310,000 tested, 5.9% active; Potency, µM (doses to about 28.7 µM), for the others: at the highest dose activity change, negative = inhibition, usual class: inhibitors; P. falciparum luciferase growth in erythrocytes, 48 h; AID 504832; further: potency means the concentration at half of the fitted maximal effect; on the % scale 0 is the no-effect control and ±100 the full control effect
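Cell-based growth assay: transgenic P. falciparum expressing firefly luciferase, cultured in red cells within RPMI 1640 containing 0.5% w/v Albumax, 24 mM bicarbonate and gentamycin. A drop in luciferase activity indicates inhibition.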
HCV inhibitor – blocks hepatitis C virus; Huh7.5.1 HCVcc-Cre infection, luciferase reporter, 44 h; Potency, µM (titrated, usually from 41.8 µM), for inactives: top-dose activity change, negative = inhibition, usual class: inhibitors; 340,000 tested, 3.4% active; AID 651820; further: potency means the concentration at half of the fitted maximal effect; on the % scale 0 is the no-effect control and ±100 the full control effect
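Seed cells (1,000/well) for 4 h; treat with compound and infect with HCVcc-Cre, moi about 0.5. Incubate 44 h, then detect luciferase activity.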
Shiga toxin inh – inhibitors of Shiga toxin in Vero cells; 290,000 tested, 9.2% active; AID 2315; Vero cells, Shiga toxin protein synthesis inhibition reporter; inhibition, % at 38.7 µM; in the data active means inhibition mostly above about 28%, no sharp cut-off; inactive means mostly below about 43%; further: 0% is about no effect
Pf growth 96h – P. falciparum growth inhibition at 96 hour, primary screen for plastid delayed-death inhibitors; Potency, µM (top dose mostly 28.7 µM), without a hit: at the top dose activity change, negative = inhibition, actives largely listed as inhibitors; P. falciparum luciferase reporter growth, 96 h; 320,000 tested, 6.9% active; further: potency means the concentration at half of the fitted maximal effect; on the % scale 0 is the no-effect control and ±100 the full control effect
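Compounds incubated with erythrocytes infected by luciferase-expressing P. falciparum (2% hematocrit, 0.05% parasitemia final) for 96 hours, 37 C in 5% CO2. Growth inhibition scored as decreased luciferase luminescence.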
Cycloheximide cs – counter-screen for Shiga toxin inhibitors: cycloheximide protein synthesis inhibition; 300,000 tested, 12% active; max response, %; cell reporter, cycloheximide protein synthesis inhibition counterscreen; AID 2314; in the data active means max response mostly above about 13%, no sharp cut-off; inactive means mostly below about 14%; further: read at 38.3 µM for the half of the compounds with a filed dose; 0% is about no effect
HCMV inh – inhibitors of human cytomegalovirus; HFF cells, HCMV-luciferase reporter, 72 h; stronger effect = lower value; activity change, negative = inhibition, % at 57.5 µM; 410,000 tested, 4.5% active; AID 1259415; in the data active means activity change below about -60%; inconclusive means no clear call, values can overlap the other calls; inactive means above about -39%; further: on the % scale 0 is the no-effect control and ±100 the full control effect
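Compounds were evaluated in HFFs infected with an HCMV luciferase reporter virus (MOI 1 PFU/cell). Luciferase in lysates collected 72 h post infection served as the replication measure.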
Starred values were filed as active, the others as inactive; i = inactive; u = inconclusive; x = no result shown; [ ] = another dose, or the depositor's remark. Rows were chosen to be rich in hits. Some 21% of all compounds tested hit in one or more screens of this group. Unless noted, the call rests on the fitted dose curve; in most records, active means well fitted inhibition curve with a large enough effect; inconclusive means small, poorly fitted or top-dose-only effect, or another doubt; inactive means no such curve, though single readings can be large or run the other way.

SMILES | Pf growth 48h | HCV inhibitor | Shiga toxin inh | Pf growth 96h | Cycloheximide cs | HCMV inh
COc1ccccc1NC(=O)c1cccc(N2C(=O)C3C4C=CC(C4)C3C2=O)c1 (stereo not given) | -5% | -7% | -10 | u | 7 | -24
CCCCCCNc1ncnc2c1sc1nc(N3CCOCC3)c3c(c12)CCCC3 | x | x | x | x | x | -5
O=C(c1cccc(F)c1)N1CCN(c2cc(N3CCCCC3)c(F)cc2[N+](=O)[O-])CC1 | u | 3% | -11 | u | 7 | -74*
CCOC(=O)CCn1nc(C)c2c(C)n(-c3ccccc3)nc2c1=O | x | x | x | x | x | 28
CCCCNC(=O)C1C(c2ccc(C(F)(F)F)cc2)=Nc2ccccc2N1C(=O)c1ccc2nc(C)[nH]c2c1 (stereo not given) | x | x | x | x | x | -86*
CC(C)NC(=S)N=Nc1c(O)[nH]c2ccc([N+](=O)[O-])cc12 | u | 1.1µM* | -5 | u | 1 | u
Cc1ccc(-c2cc(C(=O)N3CCCc4ccccc43)c3ccccc3n2)cc1 | 8.3µM* | 7% | -13 | x | -2 | -40
COc1cc(C(C)=O)ccc1OCC(=O)Nc1cc(Cl)ccc1-n1cncn1 | -1% | u | x | -24% | x | -1
CCOC(=O)c1ccc(NC(=O)CC2C(=O)N(c3ccc(F)cc3)C(=O)N2Cc2ccc3c(c2)OCO3)cc1 (stereo not given) | x | x | x | x | x | 15
Cc1ccccc1/C=N/Nc1ccnc2cc(Cl)ccc12 | 0.83µM* | u | 13 | 0.83µM* | -2 | -69*
Cc1cccc(C)c1NC(=O)CSc1nc2ncccc2o1 | x | x | x | x | x | 1
CCN1CCN(C(=O)CN(CC)S(=O)(=O)c2ccc(F)cc2)CC1 | -7% | 21% | -18 | 3.3µM* | -2 | 45
CCOc1cc(CNCCO)cc(Br)c1OCc1ccccc1 | u | 10µM* | 12 | 0% | 1 | u
O=C(Nc1cccc(F)c1)c1sc(Cl)nc1-c1ccccc1 | -21% | -2% | -6 | 1% | -2 | 77
O=C(CN1C(=O)/C(=C/c2ccc(F)cc2)SC1=S)N1CCN(CCc2ccccn2)CC1 | 8% | u | -13 | 15µM* | -1 | u
CC(C)OC(=O)c1cc2ccccc2[nH]1 | 29% | 0% | 54* | u | 23* | u
NNC(=O)c1ccc(Cn2cc(Br)cn2)cc1 | -4% | 33% | -17 | u | -3 | -23
O=C(CS(=O)c1ccc(C(F)(F)F)cc1[N+](=O)[O-])Oc1ccccc1 (stereo not given) | x | u | -3 | -79% | 25* | u
C[C@H](CO)N1C[C@H](C)[C@@H](CN(C)S(=O)(=O)c2ccccc2)Oc2ccc(NS(=O)(=O)c3cn(C)cn3)cc2C1=O | x | 5% | x | x | x | 1
COCCOC(=O)c1[nH]c2c(c1C)C(=O)CC(c1ccccc1)C2 (stereo not given) | u | u | 3 | u | 4 | x
COc1ccc(NC(=O)c2ccccc2SCc2ccccc2)cc1 | x | x | x | x | x | -106*
COc1ccc(S(=O)(=O)N2CCC(C(=O)N3CCN(c4ccccc4OC)CC3)CC2)cc1 | 13µM* | u | -9 | -5% | -2 | 58
Cc1ccc(CS(=O)Cc2ccc(C(=O)NC3CCCCC3)o2)cc1 (stereo not given) | u | -2% | -11 | u | -1 | -19
Cc1nn(CC(=O)NCc2ccccc2Cl)c(=O)c2nn(-c3ccccc3)c(C)c12 | x | x | x | x | x | 0
O=C(Nc1cccc(Br)c1)c1ccc(Cl)c(S(=O)(=O)N2CCOCC2)c1 | 6.6µM* | 4µM* | 35 | -3% | 21* | -98*
SMILES | Pf growth 48h | HCV inhibitor | Shiga toxin inh | Pf growth 96h | Cycloheximide cs | HCMV inh
C/C(=N\Nc1ccc(S(=O)(=O)Nc2ccc(Cl)cc2)cc1[N+](=O)[O-])c1ccc(N2CCOCC2)cc1 | u | u | -5 | 4.1µM* | -3 | -30
O=C(NC1CCCC1)C1CCN(C(=O)c2cc(Cl)ccc2Cl)CC1 | 18% | 28% | -7 | 3% | -6 | -29
CC(C)C(=O)Nc1nc(-c2ccc3c(c2)CCN3C(=O)C2CC2)cs1 | -20% | u | 59* | -17% | 24 | 12
COc1ccc(-c2cn(CCO)nc2-c2ccc(OC)cc2)cc1 | 1% | -8% | -4 | 10% | -2 | 16
Cc1cccc(C(=O)N2CCC(Cc3ccccc3)CC2)c1[N+](=O)[O-] | -1% | u | -18 | 0.93µM* | -2 | 40
CC(C)c1cccc(-c2csc(C(C)(O)c3ccc(F)c(F)c3)n2)c1 (stereo not given) | x | x | x | x | x | -77*
O=C(Nc1ccc(SC(F)F)cc1)c1ccc2nccnc2c1 | 76% | 3.5µM* | 41* | u | 46* | -78*
O=C(COC(=O)CNC(=O)c1ccc(Cl)cc1Cl)NCC1CCCO1 (stereo not given) | 34% | 5% | x | 20% | x | -28
CC(=O)Nc1ccc2c(c1)OCO2 | 1% | 11% | 17 | 1% | 9 | -11
COc1ccc2nc(SCC(=O)NCC3CCCO3)c(C#N)cc2c1 (stereo not given) | 0% | -17% | -3 | 2.1µM* | -3 | 126
CCOc1cc(NC(=O)C2CC2)c(OCC)cc1NC(=O)c1cc(OC)c(OC)c(OC)c1 | -13% | u | -3 | -19% | -3 | -24
COc1ccccc1C(=O)OCCc1ccccc1 | x | -7% | x | x | x | -100*
CCc1cccc(NC(=O)Nc2ccc3c(c2)OCO3)c1 | 56% | -23% | 47* | u | 29* | 12
O=C(CN1CCc2ccccc2C1)Nc1ccc(F)cc1 | -1% | 4% | -6 | 0% | -2 | 28
COc1ccc(N2CC(NC(=O)/C=C\c3ccc4c(c3)OCO4)CC2=O)cc1OC (stereo not given) | x | x | x | x | x | 5
CC(C)(C)OC(=O)N(Cc1ccccc1)Cc1cccc(OCc2cccc(NC(=O)c3ccccc3)c2)c1 | x | 7.9µM* | x | x | x | -28
NC[C@@H]1O[C@H](O[C@@H]2[C@H](O[C@@H]3O[C@H](CO)[C@@H](O)[C@@H]3O)[C@@H](O)[C@@H](N)C[C@H]2N)[C@@H](N)[C@H](O)[C@@H]1O | -11%[12.8 µM] | x | x | -26%[12.8 µM] | x | x
CC(C)CNc1ncnc2c1ncn2[C@H]1CN(Cc2cccc3ccccc23)C[C@@H](CO)O1 | x | x | x | x | x | -70*
Cc1cc(NC(=O)CCC(=O)N(c2ccccc2)C2(C(=O)NC3CCCCC3)CCCC2)no1 | u | u | -16 | 162% | -4 | -77*
CC(C)C(=O)OCC(=O)NCc1ccccc1Cl | 19% | 1% | 28 | 3% | 29* | 13
CCOC(=O)C1CCN(Cc2cc(=O)oc3c(C)c(C)ccc23)CC1 | u | 9% | 15 | -29% | 0 | -4
Cc1ccc(NC(=O)CCc2c(C)nc3c(-c4ccccc4)c(C)nn3c2C)c(C)c1 | x | x | x | x | x | 5
CN1CCN(C(=O)c2cc3ccccc3oc2=O)CC1 | 4% | 4% | -6 | u | 13* | 2
CCOC(=O)CN(C(=O)COc1nc(C)cc(C)c1C#N)c1cccc(Cl)c1 | u | -24% | 4 | u | -3 | -21
Fc1ccc(-n2ncc3c(NCCCN4CCOCC4)ncnc32)cc1 | x | x | x | x | x | 40
Cc1cc(N2CCN(C)CC2)nc2ccc(NC(=S)N3CCN(c4ccc(F)cc4)CC3)cc12 | -17% | 10µM* | -32 | 3.7µM* | -4 | -33
O=C(Nc1nnc(-c2ccc(F)cc2)o1)c1ccc(S(=O)(=O)N2CCOCC2)cc1 | u | -16% | -4 | 3.3µM* | -3 | x
